# Screening results as filed in PubChem BioAssay.
# Env fusion inh: inhibitors of HIV Env-mediated cell fusion | HeLa-JRFL Env/CEM21 cell fusion, luciferase | inhibition, % at 12.3 µM | hit rate 1.1% among 360,000 | AID 651610;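 active = mean replicate inhibition score of at least 50 and every replicate individually at or above 50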
# C2C12 statin: suppressors of simvastatin-induced myotoxicity in C2C12 myotubes; AID 602340; hit rate 0.78% among 330,000; rescue of ATP level, % at 7.49 µM; ATP luminescence, 48 h; scaled: DMSO 0, geranylgeraniol control 100;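 active = mean ATP rescue above about 67%, or every replicate alone reaching that limit, limit read from the data, passing the limit was not always enough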;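 also: myotubes were challenged with 10 µM simvastatin during compound exposure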
# miR122 inh: inhibitors of miR-122 in Huh7 cells; hit rate 0.3% among 340,000; activation (reporter increase), % at 12.5 µM; Huh7 miR-122 Renilla luciferase sensor, 48 h; neutral wells = 0, positive control = 100;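 active = mean replicate activation score at least 90 and every replicate individually at or above 90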;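 also: higher luciferase means less miR-122 activity so hits act as miR-122 inhibitors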
# EWS-Fli block: inhibitors of EWS/Fli oncoprotein transcriptional activity; A673 NR0B1-luciferase reporter, viability-normalised; inhibition, % at 12.6 µM; hit rate 0.67% among 350,000; AID 651661;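 active = mean inhibition of at least 50% after viability correction, with every replicate also passing that limit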;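 also: firefly luciferase signal divided by Alamar Blue viability fluorescence both relative to DMSO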
# PAX8 inh HTS: inhibitors of PAX8 transcriptional activity in RMG-I cells | RMG-I TPO-luciferase reporter, SteadyGlo, 24 h | inhibition, % at 12.6 µM | hit rate 1.2% among 360,000 | AID 652154;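 active = mean replicate inhibition at least 60% with every replicate also reaching 60%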;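 also: luciferase light reporting Pax8 driven TPO promoter activity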
# GSIS activator: GLuc luminescence reporter in INS-1E cells, primary screen for activators of glucose-dependent secretion of insulin; activation, % at 16.6 µM; hit rate 0.61% among 370,000; INS-1E GLuc reporter insulin secretion, 2-3 h;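 active = lowest replicate activation of at least 40%, so every replicate reaches that level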
# A number is an active result; n = inactive; x = no result shown; [ ] = remark or other dose. Most compounds without a hit are left out; they make up all but 3.1% or so of the library.
SMILES,Env fusion inh,C2C12 statin,miR122 inh,EWS-Fli block,PAX8 inh HTS,GSIS activator
O=C(c1cn(Cc2ccccc2)nc1-c1ccc(Cl)cc1)N1CCN(c2ccccn2)CC1,n,n,119.9,n,n,n
Cc1ccc(/C=C2\SC(=O)N(CCC(=O)N3CCN(C)CC3)C2=O)cc1,n,n,x,n,n,50.0
C[C@H](CO)N1C[C@H](C)[C@H](CN(C)S(=O)(=O)c2cn(C)cn2)Oc2ccc(NC(=O)Cn3cnnn3)cc2CC1=O,n,n,n,n,n,n
CCC(c1nnnn1-c1ccc2c(c1)OCCO2)N1CCN(C(=O)c2ccco2)CC1 (stereo not drawn),n,x,x,n,n,n
C[C@@H]1CCCCO[C@H](CN(C)C(=O)C2CCCCC2)[C@@H](C)CN([C@@H](C)CO)C(=O)c2cc(NC(=O)NC3CCCCC3)ccc2O1,n,n,n,n,n,n
Cn1c(/C(C#N)=C/c2ccc(-c3ccc(S(N)(=O)=O)cc3)o2)nc2ccccc21,n,x,n,x,76,n
O=C1C2C(C(=O)N1CCc1ccccc1)C1C=CC2C12CC2 (stereo not drawn),x,n,n,n,x,n
Cc1ccc(S(=O)(=O)N(C)C[C@H]2OCCCC[C@@H](C)Oc3ccc(NC(=O)Nc4ccccc4)cc3C(=O)N([C@@H](C)CO)C[C@@H]2C)cc1,n,x,n,n,x,n
C[C@H]1CCCCO[C@H](CN(C)Cc2ccc(C(F)(F)F)cc2)[C@@H](C)CN([C@@H](C)CO)C(=O)c2cc(NC(=O)c3ccccc3)ccc2O1,59.4[16.7 µM],x,n,n,84.6,n
CSc1nc(Sc2ccc(Cl)cc2)c2ccccc2n1,x,146,n,x,x,x
CSc1nc(Sc2ccccc2)c2ccccc2n1,x,n,n,x,x,x
CCc1cccc2c(C(=O)CN3C(=O)C(=O)N(C4CCCC4)C3=O)c[nH]c12,n,n,x,n,n,n
CO[C@@H]1CN(C)C(=O)c2cc(NC(=O)c3ccc(-c4ccccc4)cc3)ccc2OC[C@@H](C)NC[C@@H]1C,x,n,x,74.9,n,n
COc1cc2c(cc1OC)C(c1cc(Br)ccc1F)N(C(=O)CCl)CC2 (stereo not drawn),n,n,x,58.4,n,n
Cc1cccc2cc3c(N)c(C#N)sc3nc12,90.6,n,n,x,x,x
CCOC(=O)C1=C(C)N(C[C@@H]2CC[C@@H](Cc3ccc(-c4ccccc4)cc3)O2)C(=O)NC1c1ccc(C(F)(F)F)cc1 (stereo partly drawn),67,n,x,n,n,n
Cc1noc(C)c1NC(=O)Nc1ccc2c(c1)C(=O)N([C@@H](C)CO)C[C@H](C)[C@H](CN(C)S(=O)(=O)c1cccs1)OCCCC[C@H](C)O2,70[16.7 µM],n,n,n,n,n
CCCNC(=O)N1[C@H](C#N)[C@H](c2ccc(-c3cccnc3)cc2)[C@@H]1CO,64[16.7 µM],n,x,n,n,n
C[C@@H]1CCCCO[C@@H](CN(C)C(=O)Nc2cccc3ccccc23)[C@H](C)CN([C@H](C)CO)C(=O)c2cc(NS(=O)(=O)c3ccc(Cl)cc3)ccc2O1,n,86.7,n,n,94.1,n
CN(C)CC(=O)Nc1ccc2c(c1)[C@@H]1C[C@H](CC(=O)N3CCCCC3)O[C@@H](CO)[C@@H]1O2,n,n,n,n,n,n
C[C@@H]1CN([C@H](C)CO)C(=O)c2cccc(NC(=O)c3ccc(-c4nccs4)cc3)c2O[C@@H]1CN(C)Cc1ccc(C(=O)Nc2ccccc2N)cc1,n,x,203.3[16.7 µM],n,x,n
O=c1[nH]nc(Cc2ccc(Cl)cc2Cl)c2ccccc12,x,140,n,x,x,x
C[C@@H]1CN([C@H](C)CO)S(=O)(=O)c2ccc(-c3cncnc3)cc2O[C@H]1CN(C)CC1CC1,n,n,n,n,x,n
COc1ccc(C(=O)/C=C/C(=O)N(CC(=O)NC2CCCCC2)CC2CCCO2)c(O)c1 (stereo not drawn),n,x,x,56.2,82.1,n
CO[C@H]1CN(C)C(=O)c2ccc(NC(=O)c3nc4ccccc4s3)cc2OC[C@H](C)NC[C@@H]1C,n,n,x,n,x,n
SMILES,Env fusion inh,C2C12 statin,miR122 inh,EWS-Fli block,PAX8 inh HTS,GSIS activator
Cc1ccc(S(=O)(=O)N(C)C[C@@H]2Oc3ccc(NC(=O)Nc4ccc(C(F)(F)F)cc4)cc3CC(=O)N([C@@H](C)CO)C[C@H]2C)cc1,n,n,n,n,n,n
CCOc1c(S(=O)(=O)N2CCCC2)ccc(Cl)c1Cl,x,121.6,n,x,x,x
O=C(O)c1ccc(NS(=O)(=O)c2ccc3c(c2)OCCO3)cc1,n,n,n,n,n,n
CN(C)c1ccc(O)c2c1CC1CC3[C@@H](N(C)C)C(=O)C(C(N)=O)C(=O)[C@]3(O)C(=O)C1C2=O (stereo partly drawn),87,n,n,n,n,x
CCC(=O)N1N=C(c2cccs2)CC1c1ccc(C)cc1 (stereo not drawn),n,n,n,n,n,n
Cc1cccc(CN2C(=O)c3ccccc3Sc3ccc(C(=O)NCCCN4CCOCC4)cc32)c1,n,n,n,x,n,n
CCOC1=C2[C@@H](CN(S(=O)(=O)c3ccccc3C)[C@H]2c2ccc(Cl)cc2)[C@H]2C(=O)N(c3ccccc3)C(=O)[C@H]2C1,n,n,n,n,n,n
C[C@@H]1CCCCO[C@H](CN(C)C(=O)Nc2cccc3ccccc23)[C@@H](C)CN([C@H](C)CO)C(=O)c2cc(NS(=O)(=O)c3ccc(Cl)cc3)ccc2O1,n,n,n,n,n,n
CC(=O)Nc1ccc(S(=O)(=O)NCCC(=O)OC(C)C(=O)c2ccc(C)cc2)cc1 (stereo not drawn),n,n,x,n,n,n
CN(C)C(=O)C[C@H]1C[C@@H]2c3cc(NC(=O)c4cccnc4)ccc3O[C@@H]2[C@H](CO)O1,x,x,x,x,n,n
C[C@H]1CN([C@@H](C)CO)S(=O)(=O)c2ccc(C#Cc3cccc(F)c3)cc2O[C@H]1CN(C)CC1CC1,n,n,n,n,65.2,n
CC(=O)N(C)C[C@@H]1Oc2cc(-c3ccccc3)ccc2S(=O)(=O)N([C@H](C)CO)C[C@H]1C,n,n,n,n,n,n
O=C(C[C@@H]1CC[C@H]2[C@@H](COC[C@@H](O)CN2CC2CCCC2)O1)NCC1CC1,x,x,x,n,x,n
CC(=O)N(C)C[C@H]1Oc2ncc(C#CCc3ccccc3)cc2C(=O)N([C@@H](C)CO)C[C@@H]1C,n,n,n,n,x,n
O=c1oc2ccccc2c(Nc2cccc(O)c2)c1[N+](=O)[O-],n,132,n,x,n,x
Cc1ccc(S(=O)(=O)N(C)C[C@H]2Oc3ccc(NC(=O)Nc4ccc(C(F)(F)F)cc4)cc3CC(=O)N([C@@H](C)CO)C[C@@H]2C)cc1,n,n,n,n,n,n
O=C(OC1CCOC1=O)c1cc(-c2ccc(Cl)cc2)nc2ccccc12 (stereo not drawn),n,n,x,x,x,56
CCc1nnc(NC(=O)c2nc(S(=O)(=O)Cc3cccc(C)c3)ncc2Cl)s1,63,n,n,x,n,n
CCCCNCC1CCCO1 (stereo not drawn),n,n,x,n,n,41
Cc1cc(Cl)c(S(=O)(=O)NCc2ccccc2)cc1OCC(N)=O,n,n,174,x,x,x
COc1ccccc1-c1cc(NC=O)c2ncc(-c3ccc(F)cc3)n2c1,n,n,x,n,n,n
Cc1cc(NC(=O)/C=C/c2ccc(Br)cc2)no1,n,x,x,x,n,n
Cc1noc(C)c1S(=O)(=O)Nc1ccc2c(c1)C(=O)N([C@@H](C)CO)C[C@@H](C)[C@@H](CN(C)C(=O)Nc1ccc(C(F)(F)F)cc1)O2,n,x,n,n,x,n
COc1ccc(S(=O)(=O)NCCc2nnc3ccc(SCC(=O)Nc4cc(C)on4)nn23)cc1,n,x,x,n,n,n
